TDP1 cell noCPT: qHTS for Inhibitors of human tyrosyl-DNA phosphodiesterase 1 (TDP1): qHTS in cells in absence of CPT. DT40 Tdp1-/- hTDP1 cells, no CPT, ATP luminescence, 48 h. hit rate 15% among 420,000. Potency, µM (highest dose often 46.2 µM), usual class: inhibitors; further: nearly all actives have a fitted effect of over 55% in size
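Chicken DT40 Tdp1-/- cells stably complemented with human TDP1 were seeded at 400 cells/well with DMSO in place of 20 nM camptothecin. After compound pinning, cells grew at least 48 hr at 37 °C; viability read by CellTiter-Glo luminescence.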
TDP1 block: TDP1 (human) enzyme inhibition; recombinant TDP1, AlphaScreen DNA substrate cleavage; Potency, µM (doses to about 130 µM), most hits filed as inhibitors; hit rate 0.28% among 350,000; AID 485290; further: nearly all actives have a fitted effect of over 40% in size
Target sequence (Q9NUW8 whole entry, looked up): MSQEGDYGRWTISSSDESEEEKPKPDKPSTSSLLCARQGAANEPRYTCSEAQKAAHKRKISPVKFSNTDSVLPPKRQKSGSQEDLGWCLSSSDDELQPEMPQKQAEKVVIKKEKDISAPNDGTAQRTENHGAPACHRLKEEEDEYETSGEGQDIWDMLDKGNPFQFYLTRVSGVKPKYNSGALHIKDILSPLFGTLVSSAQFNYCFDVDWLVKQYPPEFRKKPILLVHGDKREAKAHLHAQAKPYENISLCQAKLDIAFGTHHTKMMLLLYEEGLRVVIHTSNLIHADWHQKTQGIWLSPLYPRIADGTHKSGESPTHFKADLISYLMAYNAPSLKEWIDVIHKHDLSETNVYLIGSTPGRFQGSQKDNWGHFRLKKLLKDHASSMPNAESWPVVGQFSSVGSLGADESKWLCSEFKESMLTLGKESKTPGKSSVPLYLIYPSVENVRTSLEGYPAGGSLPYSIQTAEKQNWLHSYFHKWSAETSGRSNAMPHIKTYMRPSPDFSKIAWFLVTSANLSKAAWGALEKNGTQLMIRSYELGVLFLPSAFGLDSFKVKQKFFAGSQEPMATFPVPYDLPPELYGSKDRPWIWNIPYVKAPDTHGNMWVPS
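Here, a 5' biotin and 3' phosphotyrosine-FITC DNA oligonucleotide reports Tdp1 activity: intact substrate bridges AlphaScreen beads, while cleavage leaves a 3' phosphate and drops signal. All incubations at room temperature.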
VDR inh: inhibitors of human vitamin D receptor; P11473; VDR-SRC2-3 peptide fluorescence polarization, 2 h; Potency, µM, hits mostly inhibitors; hit rate 0.93% among 400,000
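Inhibition of the VDR/SRC2-3 peptide interaction is quantified by fluorescence polarization. Compounds (23 nl, pintool) incubate with the reagents for 2 hours at ambient room temperature.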
KAT2A inh: GCN5L2 (KAT2A) acetyltransferase inhibition; Potency, µM (titrated, usually from 58.9 µM), actives largely listed as inhibitors; GCN5L2 HAT assay, ThioGlo1 CoA-SH fluorescence; Q92830; hit rate 0.21% among 390,000
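Preincubate 20nM GCN5L2 with compound 15 min, RT → add 50uM ThioGlo1 + 75uM H3(1-25) + 70uM acetyl-CoA → read fluorescence 0 and 20 min. Primary qHTS; fluorescent artifacts likely.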
PLK1 PBD inh: blocks phosphopeptide binding to human PLK1 polo-box domain; P53350; Plk1 PBD binding of FITC phosphopeptide, fluorescence polarization; Potency, µM, actives largely listed as inhibitors; hit rate 2.8% among 360,000; AID 720504; further: series mostly up to about 57 µM; nearly all actives have a fitted effect of over 65% in size
DT40 TDP1 CPT: DT40-hTDP1 cell growth loss with CPT; hit rate 12% among 420,000; Potency, µM (titrated, usually from 46.2 µM), usual class: inhibitors; AID 686979; chicken DT40 Tdp1-/-;hTDP1 cells + 20 nM CPT, ATP luminescence, 48 h; further: nearly all actives have a fitted effect of over 55% in size
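Chicken DT40 Tdp1-/- cells complemented with human TDP1, 400 cells/well, exposed to compounds plus 20 nM camptothecin for at least 48 h at 37 C; viability read as ATP content by CellTiter-Glo luminescence.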
Large screens that a line does not name were inactive. In the library only some 18% were active in any assay of this set; here they are far more common. The call rests on the fitted dose curve; in most records, active means well fitted curve in the direction sought with a large enough effect; inconclusive means small, poorly fitted or top-dose-only effect, or another doubt; inactive means no such curve, though single readings can be large; an effect the other way counts as inactive or inconclusive.

CCOC(=O)c1ccc(NC(=O)Cn2c(=O)cc(C)c3c(C)nn(-c4ccc(CC)cc4)c32)cc1	DT40 TDP1 CPT inconclusive (no result: PLK1 PBD inh)
Cc1ccc2onc(CNC(=O)N3CCN(c4cccc(C)c4C)CC3)c2c1	TDP1 cell noCPT inconclusive, DT40 TDP1 CPT inconclusive (no result: PLK1 PBD inh)
Cc1ccc2oc3c(c(=O)c2c1)C(c1ccc(O)cc1)N(c1nc(C)c(C)s1)C3=O (centres undefined)	none (no result: PLK1 PBD inh)
CCCC1=Nc2cc(C(=O)NCCOC)ccc2Sc2ccccc21	TDP1 cell noCPT 0.581µM, DT40 TDP1 CPT inconclusive (no result: PLK1 PBD inh)
CNC(=O)CN(c1ccc(F)cc1)S(=O)(=O)c1cc(C)ccc1OC	none
Cc1coc2cc3oc(=O)c(CC(=O)NCc4cccc(Cl)c4)c(C)c3cc12	TDP1 cell noCPT 21µM, DT40 TDP1 CPT inconclusive (no result: PLK1 PBD inh)
COC(=O)c1ccc(CN2C(=O)C(C)N(C(=O)c3c(F)cccc3F)c3ccccc32)cc1 (centres undefined)	TDP1 cell noCPT 8.2µM, DT40 TDP1 CPT 15µM (no result: TDP1 block)
CCOC(=O)c1cc(S(=O)(=O)N2CCN(c3ccc(C)cc3C)CC2)[nH]n1	TDP1 cell noCPT 20.6µM, DT40 TDP1 CPT 9.2µM (no result: PLK1 PBD inh)
Cc1ccc(C)c(-c2[nH]ncc2CN2CCCC(CO)(Cc3ccccc3C)C2)c1 (centres undefined)	TDP1 cell noCPT 13µM, DT40 TDP1 CPT 7.3µM
C=CCN(CC=C)C(=O)C(=O)c1ccn(-c2c(C)csc2C(=O)OC)c1	TDP1 cell noCPT inconclusive (no result: TDP1 block)
COC(=O)c1ccc(NC(=O)CC2C(=O)N(c3ccc(Cl)cc3)C(=O)N2Cc2cccs2)cc1 (centres undefined)	TDP1 cell noCPT inconclusive, DT40 TDP1 CPT 23.1µM (no result: PLK1 PBD inh)
O=C(CSc1c2c(nc3ccccc13)CCC2)Nc1ccc(F)cc1F	TDP1 cell noCPT inconclusive, DT40 TDP1 CPT inconclusive (no result: PLK1 PBD inh)
O=C(C1=C[C@@H](c2ccc(Br)cc2)C[C@@H](OCCCCO)O1)N1CCN(Cc2ccccc2)CC1	TDP1 cell noCPT 5.8µM, DT40 TDP1 CPT 6.5µM
Cc1ccc2nc(N(Cc3cccnc3)C(=O)c3ccco3)sc2c1	none (no result: PLK1 PBD inh)
CCC[C@@H]1CC(C(=O)NC(C2O[C@H](SC)C(OP(=O)(O)O)[C@H](O)[C@H]2O)[C@H](C)Cl)N(C)C1 (some centres undefined)	none (no result: TDP1 cell noCPT, PLK1 PBD inh, DT40 TDP1 CPT)
COc1cccc(C(=O)N2CCC(C(=O)NCc3ccco3)CC2)c1	none
CC(O)(c1ccc(F)c(F)c1)c1nc(-c2ccc(S(C)(=O)=O)cc2)cs1 (centres undefined)	TDP1 cell noCPT 16µM, DT40 TDP1 CPT inconclusive (no result: TDP1 block, VDR inh, KAT2A inh)
COc1cccc(CN(Cc2ccco2)S(=O)(=O)c2ccc(S(=O)(=O)NCc3ccccc3)cc2)c1OC	TDP1 cell noCPT inconclusive, DT40 TDP1 CPT 29µM
N#Cc1cccc(NC(=O)c2cc(C3CCCCN3C(=O)c3cccs3)on2)c1 (centres undefined)	TDP1 cell noCPT inconclusive, DT40 TDP1 CPT inconclusive (no result: TDP1 block, VDR inh, KAT2A inh)
Cc1cccc(-n2ncc3c(NCCc4ccc(S(N)(=O)=O)cc4)ncnc32)c1	TDP1 cell noCPT inconclusive, DT40 TDP1 CPT 29µM
O=[N+]([O-])c1ccc(Cl)c(S(=O)(=O)/N=C(/c2ccccc2)N2CCOCC2)c1	none
CCOc1ccc(N(C)S(=O)(=O)c2ccc3c(c2)C(C)(C)C(=O)N3C)cc1	TDP1 cell noCPT inconclusive, DT40 TDP1 CPT inconclusive (no result: PLK1 PBD inh)
Cc1nn(C(=O)c2ccc(Br)cc2)c(C)c1S(=O)(=O)N1CCOCC1	none (no result: PLK1 PBD inh)
O=CN/C=C/c1cccc(O)c1	none (no result: TDP1 block, KAT2A inh)
Cc1oc(-c2cccc3ccccc23)nc1CN1CCN(c2ncnc3ccccc23)CC1	TDP1 cell noCPT 12µM, DT40 TDP1 CPT 16µM
COC(=O)c1c(NC(=O)CCS(=O)(=O)c2ccccc2)sc2c1CCN(C)C2	TDP1 cell noCPT 3.7µM, DT40 TDP1 CPT 5.8µM
Cc1csc2nc(COC(=O)c3ccc(F)cc3)cc(=O)n12	TDP1 cell noCPT 16.4µM, DT40 TDP1 CPT inconclusive (no result: PLK1 PBD inh)
CC(C)c1ccccc1NC(=O)COC(=O)C1(C)CC1(Cl)Cl (centres undefined)	none
O=[N+]([O-])c1ccc(O)c(-c2cc(C(F)(F)F)nc(-c3ccccc3)n2)c1	TDP1 cell noCPT 0.651µM, DT40 TDP1 CPT 0.581µM (no result: TDP1 block)
Cc1ccccc1N1CC(c2nc3ccccc3n2CCC2CCCCC2)CC1=O (centres undefined)	TDP1 cell noCPT 10µM, DT40 TDP1 CPT 13µM (no result: PLK1 PBD inh)
Cc1nc(SC2CC(=O)N(c3cc(Cl)cc(Cl)c3)C2=O)nc2c1CCCC2 (centres undefined)	TDP1 cell noCPT inconclusive, DT40 TDP1 CPT 21µM
Cc1ccccc1NN=Nc1nc2c([nH]1)c(=O)n(C)c(=O)n2C	PLK1 PBD inh inconclusive
Cc1ccc(NC(=O)Cn2c(=O)n(Cc3nc(-c4ccccc4)no3)c(=O)c3cc4c(cc32)OCO4)cc1F	TDP1 cell noCPT inconclusive (no result: PLK1 PBD inh)
CCCOc1ccccc1OCC(=O)Nc1cccc(S(=O)(=O)NC2=NCCC2)c1	TDP1 cell noCPT 15µM, DT40 TDP1 CPT inconclusive
CC(=O)c1ccc(NC(=O)C(C)n2nc(-c3ccccc3)ccc2=O)cc1 (centres undefined)	none (no result: PLK1 PBD inh)

Screens: PubChem, National Center for Advancing Translational Sciences (NCATS)
